# Source: PubChem (National Center for Advancing Translational Sciences (NCATS))
# Shown are actives, neighbours in structure and some others; about 19% of the full set was active somewhere.
# TDP1 block = TDP1 (human) enzyme inhibition; Potency, µM (doses to about 130 µM), for inactives: top-dose activity change, negative = inhibition, most hits filed as inhibitors; recombinant TDP1, AlphaScreen DNA substrate cleavage; AID 485290; Q9NUW8; 350,000 tested, 0.28% active; further: potency means the concentration at half of the fitted maximal effect; nearly all actives have a fitted effect of over 40% in size
# Target sequence (Q9NUW8 whole entry, looked up): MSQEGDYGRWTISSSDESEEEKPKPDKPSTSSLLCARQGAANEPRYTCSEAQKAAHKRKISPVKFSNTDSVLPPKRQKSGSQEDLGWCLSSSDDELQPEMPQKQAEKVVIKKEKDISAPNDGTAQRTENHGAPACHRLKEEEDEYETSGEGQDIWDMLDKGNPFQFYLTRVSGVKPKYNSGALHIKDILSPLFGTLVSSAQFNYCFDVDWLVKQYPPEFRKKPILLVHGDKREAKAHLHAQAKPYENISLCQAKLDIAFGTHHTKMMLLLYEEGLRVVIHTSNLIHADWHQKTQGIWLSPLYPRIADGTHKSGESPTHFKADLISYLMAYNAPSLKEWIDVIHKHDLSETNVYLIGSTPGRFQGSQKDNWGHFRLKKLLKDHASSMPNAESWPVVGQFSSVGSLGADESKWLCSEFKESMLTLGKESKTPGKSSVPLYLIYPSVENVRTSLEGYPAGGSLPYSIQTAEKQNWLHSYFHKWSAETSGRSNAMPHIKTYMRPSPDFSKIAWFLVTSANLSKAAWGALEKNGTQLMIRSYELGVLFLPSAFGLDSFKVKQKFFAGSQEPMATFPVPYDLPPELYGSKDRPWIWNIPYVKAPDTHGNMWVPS
#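 Compounds were preincubated with Tdp1 (1 nM final) for 15 min at room temperature before substrate (15 nM final) started a 5 min reaction; beads (10 ug/ml final) were then added for 10 min before AlphaScreen detection.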
# TDP1 cell noCPT = qHTS for Inhibitors of human tyrosyl-DNA phosphodiesterase 1 (TDP1): qHTS in cells in absence of CPT | DT40 Tdp1-/- hTDP1 cells, no CPT, ATP luminescence, 48 h | Potency, µM (series often up to 46.2 µM), inactives show at the top dose activity change, negative = growth inhibition, actives largely listed as inhibitors | 420,000 tested, 15% active | AID 686978, 2013; further: potency means the concentration at half of the fitted maximal effect; nearly all actives have a fitted effect of over 55% in size
#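 Camptothecin absent (DMSO only). Human TDP1-complemented DT40 knockout cells, 400 cells/well, 37 °C for minimum 48 hr; ATP measured via CellTiter-Glo, 30 min dark incubation, luminescence.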
# Giardia killer = Giardia lamblia killing. Giardia lamblia trophozoite viability. activity change, % at 7.66 µM, hits read low. 340,000 tested, 0.15% active; in the data active means activity change below about -80%; inconclusive means between about -30% and that limit;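 further: parasites exposed to compound for two days anaerobically before the ATP read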
#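 Compounds were tested on trophozoites seeded at 100 cells/well and held 48 hrs at 37 deg C anaerobically. An ATP-based luminescent kit measured the remaining live cells.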
# IL-1B inflam inh = blocks inflammasome-driven IL-1 beta release; activity change, % at 57.5 µM; 360,000 tested, 4.7% active; THP-1 LPS/ATP IL-1B secretion, AlphaLISA, 16 h; stronger effect = lower value; AID 743279; in the data active means activity change below about -50%; inconclusive means mostly about -30% to -49%
#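 Secreted IL-1B measured by AlphaLISA bead assay after 16 h compound exposure of THP-1 cells; compounds (final up to 57.5 uM) added 1 h before LPS (250 ng/mL) and ATP (1.25 mM) stimulation; lower signal means less secretion.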
# ELG1 repair inh = blocks ELG1-dependent DNA repair in HEK293T cells; HEK293T ELG1-luciferase reporter, luminescence, 16 h; DNA damage induced by 5-fluorouridine; Potency, µM (highest dose often 46.1 µM), for the others: top-dose activity change, negative = inhibition, actives largely listed as inhibitors; 330,000 tested, 2.3% active; AID 504467; further: potency means the concentration at half of the fitted maximal effect; nearly all actives have a fitted effect of over 55% in size
#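 Step one: seed 2,000 cells per well. Step two: pin-transfer compound or DMSO alongside 5-fluorouridine. Step three: incubate 16 hr, 37 °C, 5% CO2. Step four: add ONE-Glo, wait 30 min, read luminescence.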
# DT40 TDP1 CPT = growth inhibition of DT40 Tdp1-/-;hTDP1 cells with camptothecin (screen for TDP1 inhibitors) | chicken DT40 Tdp1-/-;hTDP1 cells + 20 nM CPT, ATP luminescence, 48 h | 420,000 tested, 12% active | Potency, µM (top dose mostly 46.2 µM), without a hit: top-dose activity change, negative = growth inhibition, hits mostly inhibitors; further: potency means the concentration at half of the fitted maximal effect; nearly all actives have a fitted effect of over 55% in size
#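 Cell growth measured by CellTiter-Glo luminescence after a minimum 48 h, 37 C compound exposure with 20 nM CPT in Tdp1-knockout DT40 cells stably expressing hTDP1, seeded 400/well; qHTS titration format.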
# * hit, by the source's call; u = inconclusive; x = not tested or not shown; [ ] = dose if it differs, or a comment. Unless noted, the call rests on the fitted dose curve; in most records, active means well fitted curve in the direction sought with a large enough effect; inconclusive means small, poorly fitted or top-dose-only effect, or another doubt; inactive means no such curve, though single readings can be large; an effect the other way counts as inactive or inconclusive. On the % scale 0 is the no-effect control and ±100 the full control effect.
SMILES,TDP1 block,TDP1 cell noCPT,Giardia killer,IL-1B inflam inh,ELG1 repair inh,DT40 TDP1 CPT
Cc1nnc(N2CCN(c3ccc(Cl)cc3)CC2)c2c1nnn2Cc1ccc(F)cc1,4.7%,2.59µM*,x,x,x,u
CCOc1ccc(S(=O)(=O)Nc2cnc3ccccc3c2)cc1,15.1%,18.4µM*,-15.7,32.6,-19.5%,18.4µM*
CCOC(=O)C1CCN(c2ncnc3c2nnn3Cc2ccccc2Cl)CC1,2.4%,-29.0%,2.3,-3.8,-15.2%,-10.8%
CSc1nn(CC(=O)Nc2cc(C)ccc2C)c(N)c1S(=O)(=O)c1ccccc1,0.0%,6.51µM*,x,x,x,u
O=C(CSc1cccc[n+]1[O-])CSc1cccc[n+]1[O-],x,9.2µM*,-29.2,-19.6,-4.6%,1.03µM*
Cc1ccc[n+](-c2[nH]c(=O)sc2/C=N/N=C(\[O-])c2cccnc2)c1,50.1µM*,-2.6%,49.0,9.0,15.4%,8.3%
COc1cc(CNC(=O)Nc2nc(C(N)CCc3ccccc3)cs2)cc(OC)c1OC (stereo not drawn),x,u,x,-54.0*,x,u
NCCNC(=O)c1c(NC(=O)c2ccccc2)sc2c1CCCC2,x,u,-12.5,-91.8*,11.0%,u
O=C(Nc1ccccc1O)c1cccc(NC(=O)c2ccco2)c1,x,13µM*,14.8,56.8,11.6µM*,20.6µM*
Cc1c(C(=O)Nc2ccc(S(=O)(=O)N3CCOCC3)cc2)cccc1[N+](=O)[O-],x,u,12.2,-12.0,0.0%,u
CC(C)/C=C(/C(=O)c1ccc(Cl)cc1Cl)n1cncn1,x,20.6µM*,34.3,-71.4*,-4.3%,u
COCCNc1nc2cc(-c3ccc(C)cc3)sc2c(=O)n1C,x,u,x,11.8,x,u
Cc1cccc(C)c1-n1nnnc1C(c1ccnc2ccccc12)N1CCN(C(=O)OC(C)(C)C)CC1 (stereo not drawn),x,0.7%,x,6.1,x,-0.1%
Cc1cc(N2CCN(c3ccc([N+](=O)[O-])c4cccnc34)CC2)c2ccccc2n1,2.7%,5.8µM*,u,-94.4*,u,8.2µM*
O=C(CSc1cccc[n+]1[O-])NC1CCCCCCC1,5.1%,5.3%,-15.3,9.8,6.0%,10.5%
CCCCC1=CC2=CC(=O)C(C)(OC(=O)CC)C(=O)C2=CN1c1ccc(OC)cc1 (stereo not drawn),6.2%[12.3 µM],u,19.7,25.3,-2.0%,25.9µM*
CC(C)NC(=O)C1(C)CCN1C(=O)Cc1ccc(-c2ccccc2)cc1 (stereo not drawn),x,13µM*,x,-1.5,x,16.4µM*
O=c1c(-c2ccc(O)cc2)coc2cc(O[C@@H]3O[C@H](CO)[C@@H](O)[C@H](O)[C@H]3O)cc(O)c12,6.2%,x,x,x,x,x
COc1ccc(Nc2ccccc2N)cc1,5.9%,20.6µM*,4.5,-50.4*,u,u
COc1ccc(NC(=O)C[C@H]2C(=O)N(Cc3ccccc3)C[C@@H]2c2ccc(OC)cc2)cc1,x,6.2%,x,5.5,x,-5.2%
COc1ccc(S(=O)(=O)N/N=C(/C)c2cccc(NC(=O)c3ccccc3Cl)c2)cc1,-0.5%,13.6%,6.8,u,-14.0%,12.8%
O=C(Nc1ccc2nc(-c3cccs3)[nH]c2c1)c1cccs1,0.0%,23.1µM*,-6.2,-16.0,u,u
CCCn1c(O)c(C=Nc2ccccc2)sc1=S,-2.6%,u,9.3,-9.0,u,-4.7%
Cc1ccc(N2CC(C(=O)Nc3ccc(S(=O)(=O)Nc4nccc(C)n4)cc3)CC2=O)cc1 (stereo not drawn),0.0%,1.8%,16.9,-10.7,-0.2%,-4.0%
Cc1nc2c3ccccc3[nH]c(=O)n2n1,3.7%,-5.9%,13.3,29.1,1.9%,-21.0%
COC(=O)[C@]12CCCCC=C1N(Cc1ccccc1)C(=O)[C@H](CC(=O)NCCCN1CCCC1=O)C2,x,-16.7%,x,-4.1,x,-0.9%
